# ± gives the standard deviation.
# Assays:
# Settings in all cases: modulator concentration 10 µM
# [1] = system: RAW-Dual (murine macrophage reporter line); test: NF-kB reporter (SEAP) activity fold change vs agonist alone; higher = enhanced NF-kB activity
# Procedure, shortened: (§1)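 RAW-Dual murine macrophage reporter cells were plated at 50 000 per well in 384-well plates, pin-transferred compound to 10 μM final, and pre-incubated for 1 hour at 37 °C before a PRR agonist was added and the cells incubated overnight. NF-κB activity was read from supernatant SEAP with QUANTI-Blue at 620 nm absorbance, and IRF activity from Lucia luciferase with QUANTI-Luc by luminescence. Each signal was expressed as fold change by dividing by the mean agonist-only control on the same plate. Two replicate plates were averaged, with errors obtained by propagation.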
# [2] = system: RAW-Dual (murine macrophage reporter line); test: IRF reporter (Lucia luciferase) activity fold change vs agonist alone; higher = enhanced IRF activity
# Procedure, shortened: as §1
# [3] = system: RAW-Dual (murine macrophage reporter line); test: viability score (confluency relative to resting cells, overnight) (fraction); higher = more viable, active = viable (0.7 or more)
# Procedure, shortened: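 RAW-Dual macrophages in 384-well plates were treated overnight with compound at 10 μM final. IncuCyte imaging recorded confluency, and IncuCyte software built two confluency masks across every imaged well. The viability score expresses confluency relative to resting cells and was judged against a cutoff, which a compound met only if both masks exceeded 70% of resting cells.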
# [4] = agonist: CpG ODN 1826 0.5 ug/mL
SMILES,"NF-kB reporter [1, 4]",NF-kB reporter ([1]; agonist: LPS 0.1 ug/mL),NF-kB reporter ([1]; agonist: MPLA […]),IRF reporter ([2]; agonist: 3'3'-cGAMP 10 ug/mL),IRF reporter ([2]; agonist: LPS 0.1 ug/mL),IRF reporter ([2]; agonist: MPLA […]),viability score [3]
C=CCNC(N)=S,1.37 ± 0.2,1 ± 0.32,0.931 ± 0.077,0.898 ± 0.027,1.06 ± 0.4,0.986 ± 0.17,1.01 (active)
Cc1ccc(CNC(=O)CN(c2cccc3ccccc23)S(C)(=O)=O)cc1,0.97 ± 0.078,1.03 ± 0.098,0.957 ± 0.073,1.08 ± 0.031,1.47 ± 0.28,1.07 ± 0.096,1.01 (active)
Cc1cc(Cl)ccc1OCC(O)CN1CC(C)OC(C)C1.Cl (configuration not stated),0.764 ± 0.068,0.939 ± 0.1,0.934 ± 0.081,0.937 ± 0.043,1.05 ± 0.068,1.01 ± 0.087,0.977 (active)
O=C(NC(Cc1cc(=O)[nH]c2ccccc12)C(=O)O)c1ccc(Cl)cc1 (configuration not stated),1.4 ± 0.19,1.19 ± 0.21,0.968 ± 0.055,0.918 ± 0.03,1.32 ± 0.16,1.09 ± 0.16,0.992 (active)
O=C(NCC#CCOc1cccc(C(F)(F)F)c1)Nc1c(F)cccc1F,0.921 ± 0.077,1.13 ± 0.12,0.922 ± 0.045,0.994 ± 0.051,1.07 ± 0.17,1.15 ± 0.39,1.01 (active)
COc1ccc(Oc2coc3cc(OC(=O)c4ccc(Cl)c([N+](=O)[O-])c4)ccc3c2=O)cc1,0.82 ± 0.063,0.981 ± 0.052,1.08 ± 0.094,0.892 ± 0.048,1.29 ± 0.08,1.43 ± 0.14,1.02 (active)
Cc1ccc(C(=O)C(C)CN2CCCCC2)cc1.Cl (configuration not stated),0.981 ± 0.13,1.05 ± 0.14,0.908 ± 0.052,0.895 ± 0.032,1.27 ± 0.41,1.43 ± 0.15,0.956 (active)
Oc1ccc(C=NCc2ccccc2)cc1,1.11 ± 0.12,1.08 ± 0.079,1.04 ± 0.038,0.921 ± 0.11,0.999 ± 0.05,1.06 ± 0.19,1 (active)
CC(C)(O)CNC(=O)c1cccc([N+](=O)[O-])c1,0.928 ± 0.074,0.96 ± 0.11,0.954 ± 0.058,0.811 ± 0.12,0.971 ± 0.15,0.979 ± 0.23,0.995 (active)
Cc1c(C(=O)Nc2ccc(N3C[C@@H](C)O[C@@H](C)C3)nc2)cccc1-c1ccc(OC(F)(F)F)cc1,1.25 ± 0.17,1.13 ± 0.2,1.64 ± 0.18,0.412 ± 0.024,1.13 ± 0.13,1.37 ± 0.1,0.824 (active)
O=S(=O)(NCc1ccccn1)c1cccc(Cl)c1,0.918 ± 0.039,0.986 ± 0.12,1.06 ± 0.057,1.02 ± 0.061,1.32 ± 0.17,1.49 ± 0.46,0.986 (active)
COc1ccc(OCCSc2nc3ccccc3n2CCO)cc1,1.01 ± 0.094,1.09 ± 0.12,1.09 ± 0.031,1.35 ± 0.55,1 ± 0.063,1.05 ± 0.14,0.992 (active)
COc1ccc(S(=O)(=O)NC(C)C)c2ccccc12,0.904 ± 0.09,0.942 ± 0.084,1.06 ± 0.06,0.999 ± 0.074,1.01 ± 0.13,1.08 ± 0.39,0.951 (active)
COc1ccc(N(CC(=O)N2CCc3ccccc3C2)S(C)(=O)=O)c(OC)c1,1.04 ± 0.13,1.09 ± 0.093,0.913 ± 0.057,0.992 ± 0.026,1.49 ± 0.28,1.13 ± 0.089,1.01 (active)
CCOC(=O)C1CCN(C(=O)c2ccc(C#CC(C)(C)O)cc2)CC1,0.747 ± 0.063,0.845 ± 0.041,1.1 ± 0.1,0.91 ± 0.048,1.34 ± 0.077,1.46 ± 0.12,1.01 (active)
O=C(Cc1ccc([N+](=O)[O-])cc1)NN=Cc1ccccn1,1.09 ± 0.18,1.07 ± 0.077,1.04 ± 0.04,0.89 ± 0.11,1.05 ± 0.12,1.08 ± 0.14,1 (active)
O=c1[nH]c(=O)n(C2CC(O)C(CO)O2)cc1F (configuration not stated),1.67 ± 0.13,0.714 ± 0.057,0.978 ± 0.1,0.321 ± 0.025,0.684 ± 0.14,0.545 ± 0.12,1.04 (active)
Cc1cccc(NC(=O)Cc2c(C)nc(SCc3ccccc3F)[nH]c2=O)c1C,0.996 ± 0.059,1.13 ± 0.088,1.03 ± 0.081,0.938 ± 0.043,0.97 ± 0.081,0.937 ± 0.21,0.997 (active)
CC(=O)OC(OC(C)=O)c1ccc([N+](=O)[O-])cc1,1.16 ± 0.094,1.06 ± 0.069,1 ± 0.035,1 ± 0.17,1.09 ± 0.1,1.09 ± 0.17,1 (active)
Cc1nc2c(ccc3ccccc32)c(O)c1CN1CCCC1,0.283 ± 0.029,0.968 ± 0.076,0.95 ± 0.044,0.882 ± 0.073,1.06 ± 0.11,0.808 ± 0.17,1 (active)
COC(=O)N[C@H](C(=O)N[C@@H](Cc1ccccc1)[C@@H](O)CN(Cc1ccc(-c2ccccn2)cc1)NC(=O)[C@@H](NC(=O)OC)C(C)(C)C)C(C)(C)C.O=S(=O)(O)O,1.78 ± 0.14,1.27 ± 0.1,1.46 ± 0.15,0.886 ± 0.064,1.02 ± 0.061,1.14 ± 0.1,1.01 (active)
O=C1NC(=O)[C@@H](c2cn3c4c(cccc24)CCC3)[C@@H]1c1c[nH]c2ccccc12,1.1 ± 0.051,1.02 ± 0.17,1.12 ± 0.13,0.971 ± 0.058,0.921 ± 0.18,0.948 ± 0.27,1.01 (active)
O=S(=O)(NCCn1ccn2nccc12)c1ccccc1Br,0.86 ± 0.053,0.904 ± 0.091,1.02 ± 0.065,0.989 ± 0.049,1.14 ± 0.18,1.23 ± 0.34,0.983 (active)
CCS(=O)(=O)N1CC(CC#N)(n2cc(-c3ncnc4[nH]ccc34)cn2)C1,0.943 ± 0.099,1.13 ± 0.091,2.88 ± 0.17,0.189 ± 0.016,0.338 ± 0.035,0.517 ± 0.07,0.506 (inactive)
CCCCCCCCCCCCCCCCOc1nc2ccc(C)cc2c(=O)o1,1.1 ± 0.32,1.09 ± 0.057,0.961 ± 0.13,0.921 ± 0.034,1.27 ± 0.15,1.08 ± 0.23,1 (active)
COC(=O)C1=C(C)NC(C)=C(C(=O)OCCN(C)Cc2ccccc2)C1c1cccc([N+](=O)[O-])c1 (configuration not stated),0.317 ± 0.079,0.753 ± 0.06,0.72 ± 0.05,0.324 ± 0.028,1.14 ± 0.24,1.15 ± 0.12,0.982 (active)

# Reference: the supplement of paper PMC10646978
